This is part of a sample that, as a whole, favours compounds with a hit. Of some 83,000 tested, about 20% had one in any assay.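 In brief: 96-well plates, 48 h treatment, single concentration, percent growth endpoint.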 A number with no mark means an inactive call. Activity calls are given as the source filed them. The calls were made as follows: active = growth percent below 10; inactive = the rest.

The test system of the test is HL-60(TB) leukemia. Description: NCI-60 one-dose screen, 48 h (100 = growth as untreated, 0 = no growth, -100 = all killed). The following applies: 10 µM unless noted.
As to `CC1=C(C(=O)c2ccccc2)C(c2ccc3c(c2)OCO3)NC(=S)N1` (stereo not given), the growth was 2.6% (active).

As for `COc1ccc(-c2nnc(-c3c(-c4ccccc4)nc4ncccn34)o2)cc1OC`, the growth is 85.5%. Next, `O=C(Nc1cccc(Cl)c1)Nc1ncc(CCNc2ncnc3ccsc23)s1`: 8.72% (active). `O=C1C=CC(O)=CC1=P(c1ccccc1)(c1ccccc1)c1ccccc1`: the growth was 97.8%. Next, `COC(=O)c1nc(=S)[nH]c(C(=O)OC)c1C(=O)c1ccc(Cl)c(Cl)c1`: 101%; `O=C(Nc1ccccc1)c1cc(Cl)ccc1O`: 29.6%; `O[C@H]1CO[C@H]2[C@@H]1OC[C@@H]2Oc1ccc(Nc2ccnc(Nc3ccc(O[C@H]4CO[C@H]5[C@@H]4OC[C@@H]5O)c(Cl)c3)n2)cc1Cl`: -7.8% (active). The same measure for `COc1cccc(-c2nc3occn3c2-c2ccnc(NCCCNS(=O)(=O)c3ccc(C(F)(F)F)cc3)n2)c1`: 116%; for `CC(=O)OC(C)c1cccc(C#N)c1` (stereo not given): 105%. Take `Nc1ccc(C2=Nc3cccc4cccc(c34)S2)cc1`: the growth was 76.7%. Next, `Cc1cc(Cl)nc(N(CCCNc2ccnc3cc(Cl)ccc23)Cc2ccco2)n1`: -35.9% (active). Consider `O=C(O)/C(Br)=C/c1c[nH]c2ccc(Br)cc12`, for which the growth is 96.9%. The same measure for `CN(C)CCOc1nc2ccccc2c2c1-c1ccc(Cl)cc1C2=O`: -27.2% (active); for `Cc1nc2cc(Nc3nc(NCCN)nc(Nc4ccc(F)cc4)n3)ccc2n1Cc1ccccc1`: -21.5% (active).

Turning to `COc1cc(C[C@H]2COc3cc(O)cc(O)c3C2=O)ccc1O`, the growth is -35.5% (active).

Take `O=C(O)c1cccc2c1-c1ccc(Cl)cc1C2`: the growth was 78.1%. The same measure for `CCCCN(CCC#N)C(N)=O`: 99.6%; for `COC(=O)/C=C1/SC(N2N=C(c3cccs3)CC2c2ccc(F)cc2)=NC1=O` (stereo not given): -7.95% (active). As for `N#Cc1c(N)nc2c(c(-c3ccc(Cl)cc3)nn2-c2ccccc2)c1C#N`, the growth was 98.9% [100 µM]. Regarding `CCOc1cccc(/C=N/NC(=O)Cc2ccc(Nc3ccnc(C(F)(F)F)c3)cc2)c1O`, the growth is 73.1%.

`C=C1C(=O)O[C@H]2[C@H]1CC/C(COC(=O)C(=O)c1c[nH]c3ccccc13)=C\CC[C@@]1(C)O[C@@H]21`: the growth is -46.5% (active).

As to `Cn1cc(-c2nnc(-c3cn(C)c4ncc(Br)cc34)o2)c2ccccc21`, the growth was 99%.

With `COc1ccc(/C=C/C(=O)NCCO)cc1`, the growth is 93.6%. Next, `CCN(CC)Cc1cccc(C(=O)OC)c1`: 83.2%; `Cc1cc(Nc2nc(N[C@@H](C)c3ncc(F)cn3)ncc2Cl)n[nH]1`: 54.2%. For the molecule `N=c1c2c(=O)n3c(nc2nc2sc4ccc(Cl)cc4n12)-c1ccccc1Sc1ccccc1-3`, the growth is 4.46% (active). Regarding `COc1cc(C2CC(=O)Nc3c2cnn3C)cc(OC)c1OC` (stereo not given), the growth was 97.6%.

With `Nc1nc(N)c2nc(CNc3ccc(C(=O)CC(CCC(=O)O)C(=O)O)cc3)cnc2n1` (stereo not given), the growth is 49%. Next, `O=C(Nc1cccc2ccccc12)c1cc2ccccc2cc1O`: 9.13% (active); `COc1ccc(-c2cn[nH]c2-c2cc(OC)c(OC)c(OC)c2)cc1OCc1ccccc1`: 20.4%; `N#CC1=C(N)Oc2nc[nH]c(=O)c2C1c1cccs1` (stereo not given): 98.8%. Turning to `CCN(CC)CCCNCc1cc(-c2ccccc2)nc2ccccc12`, the growth was -19.3% (active).

For `CCOc1c(B(O)O)cccc1-c1nc2ccc3[nH]ncc3c2c2c1CCCC2`, the growth was 23.6%. The same measure for `COc1cc(C2C3=C(COC3=O)N(CCO)c3cc4c(cc32)OCO4)cc(OC)c1O` (stereo not given): 4.08% (active). The same measure for `Cc1ccc2nc(NC(=O)CSc3nc(Cl)c(C#N)c(-c4ccccc4)n3)sc2c1`: 94.9%; for `O=C(Nc1ccc(-n2cc(-c3ccncc3)c(-c3ccc(Cl)c(O)c3)n2)cc1)c1cc(Cl)cc(Cl)c1`: 8.45% (active). The same measure for `Fc1ccc2[nH]cc(-c3nc(-c4ccsc4)cs3)c2c1`: 99.3%; for `COc1cc(CNC(=O)CCCC/C=C/C(C)C)ccc1O`: 91.1%; for `Cc1ccc2nc(-c3c(CCCO)noc3N)[nH]c(=O)c2c1`: 89.8%. On to `Cc1ccc(NS(=O)(=O)c2ccc(-c3cnc(C4CC4)o3)cc2)cc1`, for which the growth was 24.3%.

The record behind these values is PubChem BioAssay (NCI).
